The record followed here is PubChem BioAssay AID540360 (National Center for Advancing Translational Sciences (NCATS), 2011).

Records with an inconclusive call do not appear. Calls of active or inactive are those of the source. The call rests on the fitted dose curve; in most records, active means well fitted inhibition curve with a large enough effect; inconclusive means small, poorly fitted or top-dose-only effect; inactive means no such curve, though single readings can be large or run the other way.

This assay relates to 6-phosphofructokinase (Trypanosoma brucei). Kind of assay: Confirmatory Assay to Find Inhibitors of T. brucei phosphofructokinase: probe SAR. As to conditions: recombinant T. brucei PFK, ADP-Glo luminescence; series mostly up to 57.5 µM. From the text:
NIH Molecular Libraries Probe Production Network [MLPCN] NIH Chemical Genomics Center [NCGC] Grant: 1 R03 MH092153-01 PI Name: Malcolm Walkinshaw, University of Edinburgh NCGC Assay Overview: Various species of the protozoan family Trypanosomatidae are responsible for a range of serious human diseases in tropical and subtropical areas of the world. […] Many of the disorders caused by trypanosomatids are fatal if left untreated, but most currently used drugs are inefficient and toxic. […] Oxidative metabolism involving the mitochondrial tricarboxylic acid cycle and oxidative phosphorylation are repressed in these parasites, and recent RNA interference (RNAi) experiments have shown that even partial depletion of certain individual glycolytic enzymes can lead to the death of cultured parasites. One such glycolytic enzyme, phosphofructokinase (PFK), catalyzes the formation of fructose-1,6-bisphosphate (F1,6BP) and ADP from fructose-6-phosphate (F6P) and ATP, and in many metabolic circumstances makes an important contribution to the control of flux through the glycolytic pathway. As a specific glycolytic target, PFK is particularly attractive as it catalyzes the first irreversible step in glycolysis, and structural and kinetic studies have shown very substantial and essential differences from corresponding host enzymes, allowing for the discovery of parasite-selective inhibitors. The goal of this screen is to find small-molecule inhibitors of T. brucei PFK using a biochemical assay that measures PFK activity as a function of ADP production. A luminescence-based assay for T. brucei PFK activity has been developed which uses luciferase to detect production of ADP. Traditional luciferase-based nucleotide detection reagents rely on ATP production as a direct substrate for the luciferase reaction; however, PFK catalyzes the transfer of a phosphate from ATP to F6P, resulting in the net depletion of ATP. To directly measure the ADP product of the PFK reaction, we used the ADP-Glo detection kit (Promega), which utilizes two separate reactions to 1) deplete all remaining uncatalyzed ATP and 2) convert all remaining ADP to ATP, which is then detected through a traditional luciferase-coupled reaction. Compounds were screened as a concentration-titration series that ranged from 57 uM to 0.3 nM.
NCGC Assay Protocol Summary: NCGC Assay Protocol Summary: Substrate buffer was dispensed into white, solid 1536-well plates at 3uL/well in 0.1M triethanolamine (TEA) buffer, pH 8.0, containing final concentrations of 5 mM MgCl2, 0.01% Tween20, 0.5 mM fructose-6-phosphate (F6P) and 0.1mM ATP. Then, 23 nL of compounds or DMSO were delivered to each well using a pin tool. One uL T. brucei PFK (0.1M TEA, 0.01% Tween20, 0.1% bovine serum albumin (BSA) and 1.25nM PFK, final concentrations) was then dispensed, and plates were incubated at room temperature for 45 min. The luminescent detection reagent, ADP-Glo (Promega), was then added in two steps: the first reagent, ADP-Glo (which converts remaining uncatalyzed ATP), was added at 2.5uL/well and incubated for ten minutes at room temperature, and the second component, Kinase Detection reagent (which converts ADP to ATP as a substrate for luciferase-based luminescence), was added immediately after at 5uL/well, followed by one final ten minute room temperature incubation. The plates were measured on a ViewLux plate reader for luminescent signal using a clear filter with a one second exposure. The %Activity was determined from the corrected luminescence values. As no specific T. brucei PFK inhibitors have been identified in the literature, 1x (1.25nM) and 0x PFK enzyme controls (untreated) were included to normalize %Activity of identified inhibitors; 0x enzyme values corresponded to 100%Activity (full inhibition), while 1x PFK enzyme values were used to normalize 0%Activity (no inhibition). Concentration-response curves were fitted to the signals arising from the resulting luminescence. […]
For `Cc1cc(NS(=O)(=O)c2ccc(NC(=O)Cc3ccc(Cl)cc3Cl)cc2)no1`, the Potency is 4.61 µM (active).

Turning to `Cc1cc(NC(=O)c2csc(NC(=O)Cc3ccc(Cl)c(Cl)c3)n2)no1`, the Potency result is “inactive”.

Turning to `Cc1cc(NS(=O)(=O)c2ccc(NC(=O)Cc3cccc(Cl)c3)cc2)no1`, the Potency is 7.3 µM (active).

Turning to `O=C(Cc1ccc(Cl)c(Cl)c1)Nc1ccc(S(=O)(=O)Nc2ccn[nH]2)cc1`, the Potency was 0.517 µM (active).

For `Cc1cc(NS(=O)(=O)c2ccc(NC(=O)Cc3ccc(Cl)c(Cl)c3)cc2)no1`, the Potency is 0.41 µM (active).

In the case of `Cc1cc(NC(=O)c2ccc(NC(=O)Cc3ccc(Cl)c(Cl)c3)cc2)no1`, the Potency entry was “inactive”.

As to `Cc1cc(NS(=O)(=O)c2cccc(NC(=O)Cc3ccc(Cl)c(Cl)c3)c2)no1`, the Potency was 16.3 µM (active).

`Cc1cc(NS(=O)(=O)c2ccc(NC(=O)Cc3ccc(C)c(F)c3)cc2)no1`: the Potency is 5.8 µM (active).

With `Cc1cc(NS(=O)(=O)c2ccc(NC(=O)Cc3ccc(Cl)c(C(F)(F)F)c3)cc2)no1`, the Potency is 0.461 µM (active).

In the case of `COc1ccc(CC(=O)Nc2ccc(S(=O)(=O)Nc3cc(C)on3)cc2)cc1OC`, the Potency entry was “inactive”.

On to `CN(C)c1cccc(NS(=O)(=O)c2ccc(NC(=O)Cc3ccc(Cl)c(Cl)c3)cc2)c1`, for which the Potency was 5.8 µM (active).

Consider `O=C(Cc1ccc(Cl)c(Cl)c1)Nc1ccc(S(=O)(=O)Nc2cccc(C(=O)O)c2)cc1`, for which the Potency was 0.259 µM (active).

Regarding `O=C(Cc1ccc(Cl)c(Cl)c1)Nc1ccc(S(=O)(=O)Nc2ccon2)cc1`, the Potency was 0.366 µM (active).

On to `Cc1cc(NS(=O)(=O)c2ccc(NC(=O)Cc3ccc(Cl)c(F)c3)cc2)no1`, for which the Potency is 0.58 µM (active).

Consider `O=C(Cc1ccc(Cl)c(Cl)c1)Nc1ccc(S(=O)(=O)Nc2ccc(C(=O)O)cc2)cc1`, for which the Potency was 0.163 µM (active).

Take `O=C(Cc1ccc(Cl)c(Cl)c1)Nc1ccc(S(=O)(=O)Nc2ccccc2)cc1`: the Potency is 16.3 µM (active).

`Cc1cc(NS(=O)(=O)c2ccc(NCCc3ccc(Cl)c(Cl)c3)cc2)no1`: the Potency is 4.61 µM (active).

As for `O=C(Cc1ccc(Cl)c(Cl)c1)Nc1ccc(S(=O)(=O)O)cc1`, the Potency was 0.651 µM (active).

Consider `Cc1cc(NS(=O)(=O)c2ccc(NC(=O)Cc3ccc(Cl)c(Cl)c3)cc2)on1`, for which the Potency was 0.206 µM (active).

Regarding `Cc1cc(N[S+](=O)([O-])c2ccc3cc(NC(=O)Cc4ccc(Cl)c(Cl)c4)ccc3c2)no1`, the Potency is 5.8 µM (active).

On to `CCOC(=O)c1cccc(NS(=O)(=O)c2ccc(NC(=O)Cc3ccc(Cl)c(Cl)c3)cc2)c1`, for which the Potency result was “inactive”.

For `O=C(Cc1ccc(Cl)c(Cl)c1)Nc1ccc(S(=O)(=O)Nc2cncnc2)cc1`, the Potency was 0.819 µM (active).

Turning to `Cc1cc(NS(=O)(=O)c2ccc(NC(=O)Cc3ccc4ccccc4c3)cc2)no1`, the Potency was 6.51 µM (active).

For `Cc1cc(N[S+](=O)([O-])c2ccc(NC(=O)Cc3ccc(Cl)nc3)cc2)no1`, the Potency is 20.6 µM (active).

Consider `Cc1cc(NS(=O)(=O)c2ccc(NC(=O)Cc3ccc(C)c(C)c3)cc2)no1`, for which the Potency is 18.3 µM (active).

On to `O=C(Cc1ccc(Cl)c(Cl)c1)Nc1ccc(S(=O)(=O)Nc2cccc(O)c2)cc1`, for which the Potency was 1.46 µM (active).

For `Cc1cc(NS(=O)(=O)c2ccc(N(C)C(=O)Cc3ccc(Cl)c(Cl)c3)cc2)no1`, the Potency was 1.63 µM (active).

In the case of `Cc1cc(NS(=O)(=O)c2ccc(NC(=O)Cc3ccc(Cl)cc3)cc2)no1`, the Potency was 1.83 µM (active).

Consider `Cc1cc(N(C)S(=O)(=O)c2ccc(NC(=O)Cc3ccc(Cl)c(Cl)c3)cc2)no1`, for which the Potency is 2.91 µM (active).

As for `COc1ccc(CC(=O)Nc2ccc(S(=O)(=O)Nc3cc(C)on3)cc2)cc1C`, the Potency entry is “inactive”.

As to `Cc1cc(NS(=O)(=O)c2ccc(NC(=O)Cc3ccc(Cl)c(Cl)c3)cc2)n(C)n1`, the Potency is 1.46 µM (active).

`Cc1cc(NS(=O)(=O)c2ccc(C(=O)NCc3ccc(Cl)c(Cl)c3)cc2)no1`: the Potency is 2.91 µM (active).

Take `Cc1cc(NS(=O)(=O)Cc2ccc(NC(=O)Cc3ccc(Cl)c(Cl)c3)cc2)no1`: the Potency was 2.59 µM (active).

Consider `Cc1cc(NS(=O)(=O)c2ccc(NC(=O)CCc3ccc(Cl)c(Cl)c3)cc2)no1`, for which the Potency is 5.17 µM (active).
